Assay [1] in a line: ACEA_ER_80hr: ACEA Biosciences xCELLigence Real-Time Cell Analysis on Estrogen Receptor Agonism for Proliferation (AID 2282667; active = hit-call score of the fitted dose curve at least 0.9, where 1 is the maximum). As to conditions: T47D proliferation, impedance (xCELLigence), 80 h. The method in brief: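 Real-time electrical impedance tracked growth of the human breast line T47D, with the 80 h post-dosing value used. Dosing spanned eight 1:4 steps down from a 100 uM final top concentration, run in duplicate.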

A short description of assay [2]: ATG_CRE_CIS: Attagene CIS-FACTORIAL HepG2 Assay for human cAMP Responsive Element (CRE) binding protein 3 (AID 2282926). As to conditions: HepG2 CRE cis-reporter, Attagene multiplexed mRNA; actives raise or lower the signal. The gist of the method:
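Assay format: transient reporter transfection of HepG2, 24 h treatment, total RNA isolation with DNase I step. Reporter abundance read by fluorescence after PCR and capillary separation; DMSO-normalised gain or loss fitting.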

For assay [3], the target named is CCAAT/enhancer-binding protein beta (Homo sapiens) (UniProt P17676). Briefly: ATG_C_EBP_CIS: Attagene CIS-FACTORIAL HepG2 Assay for human CCAAT/Enhancer Binding Protein (C/EBP) beta (AID 2282927). The note with it: HepG2 Attagene cis-factorial transcription factor reporter; actives raise or lower the signal. The gist of the method:
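HepG2 transiently transfected with multiplexed reporter units under cis-regulatory promoters reporting endogenous C/EBPb activity. After 24 h exposure, reporter mRNA assayed by RT-PCR, fluorescent labelling, HpaI digestion and capillary electrophoresis; bidirectional fitting versus DMSO.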

Assay [4] is described as follows: ATG_CMV_CIS: Attagene CIS-FACTORIAL HepG2 Assay for human CMV (Internal Marker) (AID 2282928).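 Also: endpoint acts as a background internal control marker rather than a target.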 The note with it: HepG2 CMV promoter reporter, transcription factor profiling; actives raise or lower the signal. The method in brief:
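Reporter transcripts from transfected HepG2 cells are isolated after 24 h of chemical dosing, reverse-transcribed and amplified. Fragments labeled with 6-FAM are cut with HpaI and quantified by capillary electrophoresis; DMSO defines baseline.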

A short description of assay [5]: ATG_DR4_LXR_CIS: Attagene CIS-FACTORIAL HepG2 Assay for human Liver X Receptor (LXR), DR4 submotif (AID 2282929). As to conditions: HepG2 Attagene DR4 cis-reporter, mRNA transcription; actives raise or lower the signal. The gist of the method:
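HepG2, transient MRTU transfection, cis-element (DR4) promoter; 24 h compound exposure; total RNA → oligo(dT) RT → PCR → 6-FAM primer extension → HpaI cut → CE. Gain/loss vs DMSO, bidirectional fit.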

Assay [6] addresses Aryl hydrocarbon receptor (Homo sapiens) (UniProt P35869). Briefly: ATG_Ahr_CIS: Attagene CIS-FACTORIAL HepG2 Assay for human Aryl Hydrocarbon Receptor (Ahr) (AID 2282930). As to conditions: HepG2 AhR cis-factorial reporter transcription; actives raise or lower the signal. The gist of the method: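 HepG2 cells transiently transfected with cis-element-driven multiplexed reporter units; endogenous AhR activity read as reporter mRNA 24 h after dosing, via RT-PCR, 6-FAM labelling, HpaI digestion and capillary electrophoresis. Bidirectional fit relative to DMSO.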

Assay [7] is described as follows: ATG_AP_1_CIS: Attagene CIS-FACTORIAL HepG2 Assay for human Activator Protein 1 (AP-1) (AID 2282931). The note with it: HepG2 Attagene cis-factorial AP-1 reporter mRNA; actives raise or lower the signal. The gist of the method:
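Transient MRTU transfection of HepG2 → 24 h chemical treatment → RNA isolation, RT-PCR, 6-FAM labelling, HpaI digest → capillary electrophoresis. Fit: bidirectional, DMSO negative control.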

Assay [8] can be described thus: ATG_AP_2_CIS: Attagene CIS-FACTORIAL HepG2 Assay for human Activator Protein 2 (AP-2) (AID 2282932). As to conditions: HepG2 AP-2 cis-reporter, Attagene transcription factor profiling; actives raise or lower the signal. The method in brief: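 Read-out: fluorescent reporter mRNA via RT-PCR and capillary electrophoresis, 24 h post-dose in transiently transfected HepG2. Endogenous factors drive cis-promoter reporters; gain or loss of signal fitted bidirectionally against DMSO.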

The nature of assay [9]: ATG_BRE_CIS: Attagene CIS-FACTORIAL HepG2 Assay for human Bone Morphogenetic Protein (BMP) Response Element (BRE) (AID 2282933). As to conditions: HepG2 BMP response element reporter, Attagene transcription factor profiling; actives raise or lower the signal. The gist of the method: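 Endogenous transcription factor activity read in transiently transfected HepG2 cells after 24 h chemical exposure. Bidirectional curve fitting against DMSO; readout is reporter transcript level by RT-PCR with capillary electrophoresis of labelled products.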

Assay [10] has as its target Retinoic acid receptor alpha (Homo sapiens) (UniProt P10276). Kind of assay: ATG_DR5_RAR_CIS: Attagene CIS-FACTORIAL HepG2 Assay for human Retinoic Acid Receptor Alpha (RARE), DR5 submotif (AID 2282934).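 As to AC50: reporter responds to endogenous RAR alpha beta and gamma in HepG2 not RARA alone.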 The note with it: HepG2 Attagene cis-factorial RARE DR5 reporter, mRNA; actives raise or lower the signal. The method in brief:
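HepG2 cells transiently transfected with multiplexed reporter units; DR5 cis-element drives reporter through endogenous transcription factors. After 24 h dosing, reporter mRNA quantified by RT-PCR, fluorescent labeling, HpaI digestion and capillary electrophoresis; bidirectional fitting versus DMSO.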

The target of assay [11] is Transcription factor E2F1 (Homo sapiens) (UniProt Q01094). Kind of assay: ATG_E2F_CIS: Attagene CIS-FACTORIAL HepG2 Assay for human E2F Transcription Factor 1 (AID 2282935). The note with it: HepG2 Attagene cis-reporter, E2F reporter RNA transcripts; actives raise or lower the signal. The gist of the method:
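Transient MRTU transfection of HepG2; 24 h compound exposure; RNA → oligo(dT) RT → PCR → FAM label → HpaI cut → CE fluorescence. Gain/loss of signal fit against DMSO.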

Assay [12] in a line: ATG_E_Box_CIS: Attagene CIS-FACTORIAL HepG2 Assay for human Enhancer Box (E-box) (AID 2282936). As to conditions: HepG2 E-box cis-reporter transcription, actives raise or lower the signal. The method in brief:
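Transiently transfected HepG2, endogenous TF-driven reporters, 24 h dosing. Readout: RT-PCR plus capillary electrophoresis of fluorescent reporter fragments. Gain or loss of signal fitted bidirectionally against DMSO baseline.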

Assay [13] in a line: ATG_M_61_CIS: Attagene CIS-FACTORIAL HepG2 Assay for M61 Transcription Factor (Internal Marker) (AID 2282937). As to conditions: HepG2 Attagene CIS-FACTORIAL M61 internal marker reporter; actives raise or lower the signal. The method in brief: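 Human liver HepG2, transient MRTU transfection (cis promoter elements), 24 h compound. Total RNA → oligo(dT) RT → PCR → FAM label → HpaI → CE. Internal background marker; bidirectional fitting, DMSO = baseline.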

Assay [14] can be described thus: ATG_EGR_CIS: Attagene CIS-FACTORIAL HepG2 Assay for human Early Growth Response 1 (EGR1) (AID 2282938). The note with it: HepG2 Attagene CIS-FACTORIAL EGR reporter mRNA; actives raise or lower the signal. The gist of the method:
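Transient transfection of human HepG2 with multiple cis-regulated reporter units, chemical exposure 24 h, total RNA isolated. Reverse transcription, PCR, fluorescent labelling and capillary electrophoresis quantify reporter transcripts; activity fitted bidirectionally against DMSO.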

The nature of assay [15]: ATG_M_19_CIS: Attagene CIS-FACTORIAL HepG2 Assay for M19 Transcription Factor (Internal Marker) (AID 2282939). As to conditions: HepG2 Attagene CIS-FACTORIAL M19 internal marker reporter; actives raise or lower the signal. The gist of the method: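 Internal marker readout, fitted in both directions against DMSO, from HepG2 cells carrying transfected cis-element reporter constructs; RT-PCR and capillary electrophoresis of reporter mRNA after 24 h exposure.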

The nature of assay [16]: ATG_ERE_CIS: Attagene CIS-FACTORIAL HepG2 Assay for Estrogen Response Element (ERE) (AID 2282940). As to conditions: HepG2 ERE cis-reporter, Attagene RNA transcript; actives raise or lower the signal. The gist of the method: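 After 24 h compound treatment, RNA from transfected HepG2 cells was reverse-transcribed, reporter cDNA PCR-amplified, FAM-labelled, HpaI-cut and resolved by capillary electrophoresis. ERE-driven cis reporter transcripts reflect endogenous factors; gain or loss scored against DMSO.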

Assay [17] is described as follows: ATG_Ets_CIS: Attagene CIS-FACTORIAL HepG2 Assay for human Erythroblast Transformation Specific (ETS) (AID 2282941). The note with it: HepG2 ETS cis-reporter transcription, actives raise or lower the signal. The gist of the method: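 Bidirectional fit versus DMSO of reporter mRNA signal, detected by RT-PCR and capillary electrophoresis in HepG2 cells transiently transfected with cis-element reporters and dosed 24 h.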

Assay [18] concerns the target Hepatocyte nuclear factor 3-beta (Homo sapiens) (UniProt Q9Y261). Briefly: ATG_FoxA2_CIS: Attagene CIS-FACTORIAL HepG2 Assay for human Forkhead box A2 (FOXA2) (AID 2282942). As to conditions: HepG2 cis-reporter transcription factor activity, 24 h; actives raise or lower the signal. The method in brief: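 Transient MRTU transfection of HepG2 liver cells; 24 h treatment; total RNA → oligo(dT) RT → PCR → FAM primer extension → HpaI cut → CE. Bidirectional fit vs DMSO.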

Assay [19] in a line: ATG_FoxO_CIS: Attagene CIS-FACTORIAL HepG2 Assay for human Forkhead box O (FoxO) (AID 2282943). The note with it: HepG2 Attagene cis-reporter, FoxO element, mRNA; actives raise or lower the signal. The method in brief:
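HepG2 cells transiently transfected with cis-element-driven reporter units report endogenous FoxO activity. After 24 h chemical exposure, reporter mRNA quantified by RT-PCR, fluorescent labeling, HpaI digestion and capillary electrophoresis; bidirectional fit versus DMSO.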

Assay [20] is described as follows: ATG_GATA_CIS: Attagene CIS-FACTORIAL HepG2 Assay for human GATA Binding Protein (AID 2282944). The note with it: HepG2 GATA cis-element reporter, Attagene multiplex mRNA; actives raise or lower the signal. The method in brief:
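Reporter transcripts from a GATA cis-regulated unit, among multiplexed reporters in transfected HepG2 cells, were measured by RT-PCR with capillary electrophoresis after 24 h dosing. Induction or loss scored relative to DMSO.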

Each structure is given as a SMILES string. Results filed as inconclusive are left out. Activity calls are given as the source filed them. The calls were made as follows, unless noted: active = hit-call score of the fitted dose curve at least 0.9, where 1 is the maximum; inactive = score below 0.9.

Chain of CCAAT/enhancer-binding protein beta (Homo sapiens) (P17676 whole entry, looked up): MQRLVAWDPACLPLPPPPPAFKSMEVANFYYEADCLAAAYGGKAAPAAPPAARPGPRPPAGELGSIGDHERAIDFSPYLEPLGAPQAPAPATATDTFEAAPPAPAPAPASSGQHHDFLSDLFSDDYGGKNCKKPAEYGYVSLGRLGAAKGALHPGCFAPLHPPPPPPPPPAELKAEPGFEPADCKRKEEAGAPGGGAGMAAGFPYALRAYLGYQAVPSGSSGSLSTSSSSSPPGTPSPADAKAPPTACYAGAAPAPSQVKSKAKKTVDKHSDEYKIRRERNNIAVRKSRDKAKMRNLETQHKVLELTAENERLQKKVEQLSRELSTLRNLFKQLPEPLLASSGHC
Chain of Hepatocyte nuclear factor 3-beta (Homo sapiens) (Q9Y261 whole entry, looked up): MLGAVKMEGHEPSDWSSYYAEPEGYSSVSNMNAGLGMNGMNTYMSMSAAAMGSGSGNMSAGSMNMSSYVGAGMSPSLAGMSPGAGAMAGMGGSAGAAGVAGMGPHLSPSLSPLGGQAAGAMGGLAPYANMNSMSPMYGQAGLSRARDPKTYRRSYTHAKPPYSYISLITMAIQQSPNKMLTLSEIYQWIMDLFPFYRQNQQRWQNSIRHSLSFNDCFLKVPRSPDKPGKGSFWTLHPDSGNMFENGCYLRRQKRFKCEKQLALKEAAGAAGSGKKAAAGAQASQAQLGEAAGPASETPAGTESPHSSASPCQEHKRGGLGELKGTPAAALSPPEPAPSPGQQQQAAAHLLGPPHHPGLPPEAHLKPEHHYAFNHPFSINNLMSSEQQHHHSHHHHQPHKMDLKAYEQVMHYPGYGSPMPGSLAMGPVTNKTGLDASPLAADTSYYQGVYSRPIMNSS
Chain of Retinoic acid receptor alpha (Homo sapiens) (P10276 whole entry, looked up): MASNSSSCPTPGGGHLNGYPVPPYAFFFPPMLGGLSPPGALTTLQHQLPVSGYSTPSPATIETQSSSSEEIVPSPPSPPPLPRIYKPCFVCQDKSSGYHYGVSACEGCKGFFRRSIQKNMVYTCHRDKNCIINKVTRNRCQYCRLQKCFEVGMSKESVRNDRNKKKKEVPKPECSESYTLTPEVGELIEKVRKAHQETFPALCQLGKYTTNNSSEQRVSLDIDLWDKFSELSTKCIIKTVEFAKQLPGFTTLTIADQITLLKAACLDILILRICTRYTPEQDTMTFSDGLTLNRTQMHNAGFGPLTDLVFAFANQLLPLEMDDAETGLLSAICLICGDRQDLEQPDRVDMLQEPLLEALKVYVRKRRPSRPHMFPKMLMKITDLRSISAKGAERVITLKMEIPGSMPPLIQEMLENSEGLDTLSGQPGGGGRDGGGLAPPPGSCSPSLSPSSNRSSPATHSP
Chain of Transcription factor E2F1 (Homo sapiens) (Q01094 whole entry, looked up): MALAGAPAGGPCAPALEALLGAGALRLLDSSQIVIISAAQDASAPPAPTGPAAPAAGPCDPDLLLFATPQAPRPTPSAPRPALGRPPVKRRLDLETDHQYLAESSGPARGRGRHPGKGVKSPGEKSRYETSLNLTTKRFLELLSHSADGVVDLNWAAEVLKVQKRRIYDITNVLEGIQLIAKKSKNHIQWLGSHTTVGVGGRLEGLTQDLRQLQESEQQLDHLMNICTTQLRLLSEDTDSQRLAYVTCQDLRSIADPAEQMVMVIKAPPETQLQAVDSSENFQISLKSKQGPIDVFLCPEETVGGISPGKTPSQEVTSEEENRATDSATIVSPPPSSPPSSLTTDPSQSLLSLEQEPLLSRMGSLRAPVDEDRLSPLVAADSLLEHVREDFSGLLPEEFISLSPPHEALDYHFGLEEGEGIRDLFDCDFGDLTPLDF
Chain of Aryl hydrocarbon receptor (Homo sapiens) (P35869 whole entry, looked up): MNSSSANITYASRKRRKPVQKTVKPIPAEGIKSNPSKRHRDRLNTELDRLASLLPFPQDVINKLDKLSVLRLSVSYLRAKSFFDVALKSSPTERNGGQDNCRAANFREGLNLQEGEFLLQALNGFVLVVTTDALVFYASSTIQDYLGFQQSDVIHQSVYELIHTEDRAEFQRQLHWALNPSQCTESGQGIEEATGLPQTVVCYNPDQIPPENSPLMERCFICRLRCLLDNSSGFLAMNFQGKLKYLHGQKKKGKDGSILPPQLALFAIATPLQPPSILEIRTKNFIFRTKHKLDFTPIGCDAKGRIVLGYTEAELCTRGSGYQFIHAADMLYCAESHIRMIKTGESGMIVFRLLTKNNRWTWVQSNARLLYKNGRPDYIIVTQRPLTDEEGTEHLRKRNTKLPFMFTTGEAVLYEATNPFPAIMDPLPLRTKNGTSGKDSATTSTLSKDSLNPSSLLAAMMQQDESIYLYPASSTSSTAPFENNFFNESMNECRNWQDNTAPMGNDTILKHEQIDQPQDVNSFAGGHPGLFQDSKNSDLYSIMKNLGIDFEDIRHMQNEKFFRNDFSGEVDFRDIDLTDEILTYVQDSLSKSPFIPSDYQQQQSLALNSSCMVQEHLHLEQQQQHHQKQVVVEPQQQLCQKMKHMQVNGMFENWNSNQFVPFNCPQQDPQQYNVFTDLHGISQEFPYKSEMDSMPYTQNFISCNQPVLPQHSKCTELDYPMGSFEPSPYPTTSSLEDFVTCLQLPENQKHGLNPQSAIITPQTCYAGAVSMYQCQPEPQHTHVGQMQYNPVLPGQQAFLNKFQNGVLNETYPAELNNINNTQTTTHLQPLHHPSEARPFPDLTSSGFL

With `CC(C)CCCC(C)CCO` (stereo not drawn), the compound was called inactive in [1], in [2], in assay [3], in assay [4], in [5] and in assay [6]. Further, the compound was called inactive in [7], in assay [8], in [9], in assay [10], in assay [11] and in [12]. Moreover, the result in assay [13], in assay [14], in [15], in [16], in assay [17] and in assay [18] was inactive. The compound was classed as inactive in assay [19] and in assay [20].
As for `CCCCCC/C=C/CCCCCCCC(=O)O`, the result in [1], in assay [2], in assay [3], in [4], in assay [6] and in [7] was inactive. Besides, the outcome in assay [8], in assay [9], in [10], in assay [11], in assay [12] and in assay [13] was inactive. Besides, the call in [14], in [15], in assay [16], in assay [17], in [18] and in assay [19] was inactive. In addition, in assay [20], the compound was called inactive.
As usually defined, the AC50 is the concentration giving half of the maximal activity seen. Turning to `CC(C)(C)C(=O)C1C(=O)c2ccccc2C1=O`, the AC50 in assay [1] is 10.4 µM (active); in assay [2] it was 57.9 µM (active); in assay [4], 30.1 µM (active); in [6] it was 34.6 µM (active); in assay [7], 30.3 µM (active); in assay [10], 31.9 µM (active). Moreover, the outcome in [3], in [8], in assay [9], in assay [11], in assay [12] and in assay [13] was inactive. For the same compound, the call in [14], in [15], in assay [16], in assay [17], in [18] and in [19] was inactive. In addition, the compound was called inactive in assay [20].
On to `O=C(c1ccccc1)c1ccc(O)cc1O`, for which the AC50 in assay [1] was 1.88 µM (active); in assay [4] it was 123 µM (active); in assay [16] it was 1.72 µM (active). For the same compound, the compound was called inactive in assay [2], in assay [3], in assay [5], in assay [6], in assay [7] and in assay [8]. Also, the outcome in assay [9], in [10], in assay [11], in assay [12], in assay [13] and in [14] was inactive. In addition, the result in assay [15], in assay [17], in [18], in [19] and in [20] was inactive.
With `O=C1C=CC(=O)N1c1ccccc1`, the compound was called inactive in [1], in assay [2], in assay [3], in assay [4], in assay [5] and in [6]. Also, the outcome in assay [7], in assay [8], in assay [9], in [10], in assay [11] and in assay [12] was inactive. The result in assay [13], in [14], in assay [15], in assay [16], in assay [17] and in [18] was inactive. For the same compound, the compound was called inactive in [19] and in assay [20].
Regarding `C=CC(=O)OCC(F)(F)C(F)(F)C(F)(F)COC(=O)C=C`, the call in [1], in [2], in assay [3], in assay [6], in assay [7] and in [8] was inactive. For the same compound, the result in assay [9], in assay [10], in assay [11], in assay [13], in [15] and in assay [16] was inactive. Besides, the compound was classed as inactive in assay [17], in assay [18], in [19] and in assay [20]. For the same compound, the AC50 in [4] was 31.6 µM (active); in [5], 31.7 µM (active); in [12] it was 78.6 µM (active); in assay [14], 42.4 µM (active).
